Experiments:
Assay in all cases: DAPPL (digital affinity profiling via proximity ligation, sequencing); 10 mM Tris-HCl pH 7.5, 50 mM NaCl, 1 mM DTT, 4% glycerol, room temperature, 30 min; GST-TFs on glutathione beads, 16-mer random dsDNA library, 0.1% formaldehyde crosslink after washing; high values mean tight binding
Details in all cases: protein: recombinant; tags: N-terminal GST; dsDNA, one strand shown
FLI1 = biological target: T1, FLI1 (Homo sapiens, UniProt Q01543 1-452)
T1 sequence: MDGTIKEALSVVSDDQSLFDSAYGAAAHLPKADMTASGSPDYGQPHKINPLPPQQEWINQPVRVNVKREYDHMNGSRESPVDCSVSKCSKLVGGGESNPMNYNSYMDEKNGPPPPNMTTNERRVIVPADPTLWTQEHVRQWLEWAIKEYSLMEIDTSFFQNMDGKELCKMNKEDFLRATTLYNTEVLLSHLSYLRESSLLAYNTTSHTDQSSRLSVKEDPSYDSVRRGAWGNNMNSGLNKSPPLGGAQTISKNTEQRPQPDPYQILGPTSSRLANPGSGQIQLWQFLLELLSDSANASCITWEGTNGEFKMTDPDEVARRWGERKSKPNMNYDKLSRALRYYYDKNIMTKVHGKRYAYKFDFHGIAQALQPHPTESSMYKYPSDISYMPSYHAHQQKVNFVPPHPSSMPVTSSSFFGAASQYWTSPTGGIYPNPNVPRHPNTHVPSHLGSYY
Outline: (§1)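 After expression in yeast as GST fusions, human transcription factors were bound to glutathione beads, DNA-barcoded and mixed with a tag-only sample. The pools were incubated with 200 nmole of a 16-mer random double-stranded DNA library in Tris/NaCl/DTT/glycerol buffer (30 min, room temperature), washed and crosslinked with 0.1% formaldehyde. Proximity ligation with BsaI/T4 ligase ran for 1 h at 37 °C, before PCR amplification and sequencing on an Illumina NextSeq500. Binding signal is a hexamer's read frequency for a factor divided by its frequency for the tag-only sample.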

ELK1 = biological target: T2, ELK1 (Homo sapiens, UniProt P19419 1-428)
T2 sequence: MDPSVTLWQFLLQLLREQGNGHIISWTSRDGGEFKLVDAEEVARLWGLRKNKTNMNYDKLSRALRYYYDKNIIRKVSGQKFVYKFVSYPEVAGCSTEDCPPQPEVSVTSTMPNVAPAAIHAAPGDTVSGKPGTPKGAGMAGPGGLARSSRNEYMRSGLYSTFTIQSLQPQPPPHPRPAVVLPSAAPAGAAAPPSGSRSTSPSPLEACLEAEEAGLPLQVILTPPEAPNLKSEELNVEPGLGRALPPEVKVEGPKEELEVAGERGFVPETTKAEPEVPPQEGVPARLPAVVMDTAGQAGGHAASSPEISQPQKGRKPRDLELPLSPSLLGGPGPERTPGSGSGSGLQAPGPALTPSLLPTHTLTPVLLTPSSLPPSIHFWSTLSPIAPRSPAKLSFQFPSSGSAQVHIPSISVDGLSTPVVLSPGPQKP
Outline: as §1

GABPA = biological target: T3, GABPA (Homo sapiens, UniProt Q06546 1-454)
T3 sequence: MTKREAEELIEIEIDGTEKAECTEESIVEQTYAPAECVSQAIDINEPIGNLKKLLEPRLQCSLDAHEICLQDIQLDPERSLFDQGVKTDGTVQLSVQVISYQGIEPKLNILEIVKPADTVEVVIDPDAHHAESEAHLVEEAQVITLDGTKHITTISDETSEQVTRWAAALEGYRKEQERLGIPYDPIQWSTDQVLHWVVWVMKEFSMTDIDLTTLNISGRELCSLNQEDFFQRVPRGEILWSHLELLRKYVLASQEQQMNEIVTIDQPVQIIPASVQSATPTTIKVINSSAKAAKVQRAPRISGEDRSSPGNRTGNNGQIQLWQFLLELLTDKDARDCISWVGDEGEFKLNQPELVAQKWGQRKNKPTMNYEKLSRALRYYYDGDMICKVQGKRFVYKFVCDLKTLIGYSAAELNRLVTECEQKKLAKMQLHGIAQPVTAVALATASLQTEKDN
Outline: as §1

ERG = biological target: T4, ERG (Homo sapiens, UniProt P11308 1-479)
T4 sequence: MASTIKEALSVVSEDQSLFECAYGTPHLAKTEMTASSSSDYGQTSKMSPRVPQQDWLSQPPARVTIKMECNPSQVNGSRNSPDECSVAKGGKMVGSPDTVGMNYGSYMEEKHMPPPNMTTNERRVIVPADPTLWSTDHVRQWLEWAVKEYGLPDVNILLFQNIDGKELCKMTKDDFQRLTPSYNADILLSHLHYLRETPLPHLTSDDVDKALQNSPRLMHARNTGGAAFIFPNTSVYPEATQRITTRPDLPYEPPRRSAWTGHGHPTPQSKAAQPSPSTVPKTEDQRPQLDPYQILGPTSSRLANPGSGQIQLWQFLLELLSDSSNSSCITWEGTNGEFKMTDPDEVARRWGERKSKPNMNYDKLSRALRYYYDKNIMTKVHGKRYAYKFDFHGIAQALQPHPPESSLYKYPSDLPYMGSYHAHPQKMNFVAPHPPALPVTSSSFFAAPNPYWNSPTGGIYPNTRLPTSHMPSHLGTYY
Outline: as §1

ELF1 = ELF1 (Homo sapiens, UniProt P32519 1-619)
Outline: as §1

EHF = biological target: T5, EHF (Homo sapiens, UniProt Q9NZC4 1-300)
T5 sequence: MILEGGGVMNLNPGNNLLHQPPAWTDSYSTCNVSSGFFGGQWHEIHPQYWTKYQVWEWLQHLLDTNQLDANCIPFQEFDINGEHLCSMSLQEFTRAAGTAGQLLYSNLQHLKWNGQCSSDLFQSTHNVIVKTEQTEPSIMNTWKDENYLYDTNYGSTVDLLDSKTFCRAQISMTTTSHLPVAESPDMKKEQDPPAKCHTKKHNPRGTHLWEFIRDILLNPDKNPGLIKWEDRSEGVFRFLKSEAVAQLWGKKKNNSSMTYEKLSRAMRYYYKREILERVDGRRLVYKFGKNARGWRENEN
Outline: as §1

SPI1 = SPI1 (Homo sapiens, UniProt P17947 1-270)
Outline: as §1

SPIB = SPIB (Homo sapiens, UniProt Q01892 1-262)
Outline: as §1

ELK3 = biological target: T6, ELK3 (Homo sapiens, UniProt P41970 1-407)
T6 sequence: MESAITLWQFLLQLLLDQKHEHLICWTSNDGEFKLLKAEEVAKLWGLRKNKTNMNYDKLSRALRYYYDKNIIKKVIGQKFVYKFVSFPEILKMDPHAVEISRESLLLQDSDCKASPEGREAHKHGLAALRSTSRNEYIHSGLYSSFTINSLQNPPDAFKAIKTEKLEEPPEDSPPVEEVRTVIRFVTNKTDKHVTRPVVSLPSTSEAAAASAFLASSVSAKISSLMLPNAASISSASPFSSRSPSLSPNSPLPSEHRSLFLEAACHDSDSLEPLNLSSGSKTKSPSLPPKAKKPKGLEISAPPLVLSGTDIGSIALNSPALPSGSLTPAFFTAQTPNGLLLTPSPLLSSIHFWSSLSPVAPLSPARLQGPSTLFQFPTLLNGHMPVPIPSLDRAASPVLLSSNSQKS
Outline: as §1

ETV5 = ETV5 (Homo sapiens, UniProt P41161 1-510)
Outline: as §1

SPIC = biological target: T7, SPIC (Homo sapiens, UniProt Q8N5J4 1-248)
T7 sequence: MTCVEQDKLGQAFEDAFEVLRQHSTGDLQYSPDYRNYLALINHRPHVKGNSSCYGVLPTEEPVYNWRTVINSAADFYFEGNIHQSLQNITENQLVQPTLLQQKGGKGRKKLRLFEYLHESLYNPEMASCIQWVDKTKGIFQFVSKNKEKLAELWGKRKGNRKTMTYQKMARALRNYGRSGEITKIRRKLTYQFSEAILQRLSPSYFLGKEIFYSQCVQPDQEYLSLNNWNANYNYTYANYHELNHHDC
Outline: as §1

ELF4 = ELF4 (Homo sapiens, UniProt Q99607 1-663)
Outline: as §1

ELK4 = biological target: T8, ELK4 (Homo sapiens, UniProt P28324-2 1-405)
T8 sequence: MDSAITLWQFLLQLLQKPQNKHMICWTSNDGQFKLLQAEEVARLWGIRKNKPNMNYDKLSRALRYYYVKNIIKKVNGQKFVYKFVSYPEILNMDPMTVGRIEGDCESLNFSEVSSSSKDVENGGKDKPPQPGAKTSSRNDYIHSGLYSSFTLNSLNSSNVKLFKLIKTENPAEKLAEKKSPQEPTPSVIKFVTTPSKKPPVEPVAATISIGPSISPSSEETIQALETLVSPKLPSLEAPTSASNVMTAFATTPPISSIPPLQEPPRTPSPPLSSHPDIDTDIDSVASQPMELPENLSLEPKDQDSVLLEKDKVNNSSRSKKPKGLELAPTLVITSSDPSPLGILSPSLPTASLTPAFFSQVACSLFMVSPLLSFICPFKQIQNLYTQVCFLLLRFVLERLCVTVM
Outline: as §1

ETV2 = biological target: T9, ETV2 (Homo sapiens, UniProt O00321 1-342)
T9 sequence: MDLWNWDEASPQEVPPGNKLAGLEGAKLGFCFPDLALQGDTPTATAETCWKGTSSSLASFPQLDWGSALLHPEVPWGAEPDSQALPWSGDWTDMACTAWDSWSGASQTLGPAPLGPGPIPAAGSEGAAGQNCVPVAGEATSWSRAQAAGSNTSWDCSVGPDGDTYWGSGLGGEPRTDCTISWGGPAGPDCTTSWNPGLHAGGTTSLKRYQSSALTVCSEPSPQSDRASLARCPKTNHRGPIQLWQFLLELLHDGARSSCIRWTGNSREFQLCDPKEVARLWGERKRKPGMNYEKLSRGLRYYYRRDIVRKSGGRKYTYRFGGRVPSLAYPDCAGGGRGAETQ
Outline: as §1

ETV1 = ETV1 (Homo sapiens, UniProt P50549 1-477)
Outline: as §1

FEV = biological target: T10, FEV (Homo sapiens, UniProt Q99581 1-238)
T10 sequence: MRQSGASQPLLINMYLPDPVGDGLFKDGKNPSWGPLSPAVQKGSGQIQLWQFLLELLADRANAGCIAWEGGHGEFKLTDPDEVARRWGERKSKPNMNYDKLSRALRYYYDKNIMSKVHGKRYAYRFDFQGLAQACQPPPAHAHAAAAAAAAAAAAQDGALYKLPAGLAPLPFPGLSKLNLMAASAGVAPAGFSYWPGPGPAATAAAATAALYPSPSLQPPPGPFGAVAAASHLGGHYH
Outline: as §1

ELF3 = biological target: T11, ELF3 (Homo sapiens, UniProt P78545 1-371)
T11 sequence: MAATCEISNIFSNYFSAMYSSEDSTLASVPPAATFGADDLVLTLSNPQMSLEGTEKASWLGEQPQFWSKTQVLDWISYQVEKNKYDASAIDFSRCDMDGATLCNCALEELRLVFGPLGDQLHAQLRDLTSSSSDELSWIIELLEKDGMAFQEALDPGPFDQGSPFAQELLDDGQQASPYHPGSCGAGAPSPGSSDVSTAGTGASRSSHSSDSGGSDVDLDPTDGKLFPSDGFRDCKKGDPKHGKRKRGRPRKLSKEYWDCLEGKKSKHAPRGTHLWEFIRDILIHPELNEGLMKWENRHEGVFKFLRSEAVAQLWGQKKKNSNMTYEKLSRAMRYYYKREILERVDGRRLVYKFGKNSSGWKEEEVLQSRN
Outline: as §1

Sequence of ELF4 (Q99607 whole entry): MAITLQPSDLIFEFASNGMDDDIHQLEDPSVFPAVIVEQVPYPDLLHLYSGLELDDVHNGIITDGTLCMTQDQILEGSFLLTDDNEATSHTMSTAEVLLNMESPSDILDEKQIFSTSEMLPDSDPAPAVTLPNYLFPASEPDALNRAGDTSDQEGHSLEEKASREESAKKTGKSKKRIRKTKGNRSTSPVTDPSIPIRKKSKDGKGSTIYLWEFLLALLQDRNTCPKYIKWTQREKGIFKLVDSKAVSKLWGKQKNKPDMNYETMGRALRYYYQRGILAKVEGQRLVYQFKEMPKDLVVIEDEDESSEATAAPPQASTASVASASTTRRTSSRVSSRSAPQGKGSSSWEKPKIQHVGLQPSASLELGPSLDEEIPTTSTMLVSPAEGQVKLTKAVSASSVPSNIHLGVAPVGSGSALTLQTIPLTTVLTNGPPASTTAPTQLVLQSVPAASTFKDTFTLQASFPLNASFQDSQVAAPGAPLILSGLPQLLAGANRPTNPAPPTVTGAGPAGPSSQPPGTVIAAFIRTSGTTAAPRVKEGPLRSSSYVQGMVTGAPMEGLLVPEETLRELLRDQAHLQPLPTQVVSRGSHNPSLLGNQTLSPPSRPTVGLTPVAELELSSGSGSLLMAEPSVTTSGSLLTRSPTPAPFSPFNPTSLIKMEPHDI
Sequence of ETV1 (P50549 whole entry): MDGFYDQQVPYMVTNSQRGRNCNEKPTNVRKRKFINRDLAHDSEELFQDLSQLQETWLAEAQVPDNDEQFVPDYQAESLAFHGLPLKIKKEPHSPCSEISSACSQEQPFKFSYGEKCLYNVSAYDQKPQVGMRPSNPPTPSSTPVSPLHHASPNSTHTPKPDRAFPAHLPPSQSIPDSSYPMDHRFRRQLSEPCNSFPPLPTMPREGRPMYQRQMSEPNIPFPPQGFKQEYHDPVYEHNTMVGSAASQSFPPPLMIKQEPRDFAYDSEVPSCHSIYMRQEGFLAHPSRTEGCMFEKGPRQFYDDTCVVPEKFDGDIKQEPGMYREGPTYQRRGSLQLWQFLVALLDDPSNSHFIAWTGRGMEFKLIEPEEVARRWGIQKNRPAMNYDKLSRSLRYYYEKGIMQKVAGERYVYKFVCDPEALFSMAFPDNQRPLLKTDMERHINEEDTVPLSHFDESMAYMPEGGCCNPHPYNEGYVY
Sequence of ETV5 (P41161 whole entry): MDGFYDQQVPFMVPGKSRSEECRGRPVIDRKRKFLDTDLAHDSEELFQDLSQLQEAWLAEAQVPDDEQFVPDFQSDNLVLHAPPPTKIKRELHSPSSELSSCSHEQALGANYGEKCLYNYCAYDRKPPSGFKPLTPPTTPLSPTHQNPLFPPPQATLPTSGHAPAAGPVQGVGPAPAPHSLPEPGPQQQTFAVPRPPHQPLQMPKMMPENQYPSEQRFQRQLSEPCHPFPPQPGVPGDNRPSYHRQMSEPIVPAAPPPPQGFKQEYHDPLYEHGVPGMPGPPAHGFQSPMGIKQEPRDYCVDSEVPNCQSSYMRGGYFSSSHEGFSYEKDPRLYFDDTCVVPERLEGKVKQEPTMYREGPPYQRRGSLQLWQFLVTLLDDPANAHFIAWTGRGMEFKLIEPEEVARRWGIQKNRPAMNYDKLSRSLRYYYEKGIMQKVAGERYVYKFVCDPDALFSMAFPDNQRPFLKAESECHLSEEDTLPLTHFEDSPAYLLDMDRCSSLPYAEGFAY
Sequence of SPIB (Q01892 whole entry): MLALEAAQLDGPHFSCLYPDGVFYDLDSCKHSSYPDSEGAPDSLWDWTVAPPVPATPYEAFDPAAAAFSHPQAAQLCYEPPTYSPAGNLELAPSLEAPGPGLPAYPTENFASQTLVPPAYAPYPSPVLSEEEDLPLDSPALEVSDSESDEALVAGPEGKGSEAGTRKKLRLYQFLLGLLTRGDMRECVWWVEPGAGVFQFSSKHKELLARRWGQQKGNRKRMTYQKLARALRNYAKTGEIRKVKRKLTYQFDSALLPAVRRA
Sequence of ELF1 (P32519 whole entry): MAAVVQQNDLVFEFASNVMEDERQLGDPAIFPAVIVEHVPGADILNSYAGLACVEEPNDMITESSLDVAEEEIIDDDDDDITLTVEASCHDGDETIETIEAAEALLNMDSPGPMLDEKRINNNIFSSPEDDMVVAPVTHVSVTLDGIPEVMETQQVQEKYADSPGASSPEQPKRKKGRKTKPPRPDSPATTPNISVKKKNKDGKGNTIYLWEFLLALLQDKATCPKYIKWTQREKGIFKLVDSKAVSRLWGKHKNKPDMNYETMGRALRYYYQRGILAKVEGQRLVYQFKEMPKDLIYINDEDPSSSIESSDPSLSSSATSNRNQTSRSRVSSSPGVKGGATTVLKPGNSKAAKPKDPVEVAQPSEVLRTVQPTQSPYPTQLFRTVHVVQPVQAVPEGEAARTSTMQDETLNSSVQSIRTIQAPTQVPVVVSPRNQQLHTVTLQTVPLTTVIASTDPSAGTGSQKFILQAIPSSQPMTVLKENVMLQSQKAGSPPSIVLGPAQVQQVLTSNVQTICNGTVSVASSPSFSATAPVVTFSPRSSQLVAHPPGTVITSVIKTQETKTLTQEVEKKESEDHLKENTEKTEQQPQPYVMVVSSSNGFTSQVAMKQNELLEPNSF

| Sequence | binding signal (FLI1) | binding signal (ELK1) | binding signal (GABPA) | binding signal (ERG) | binding signal (ELF1) | binding signal (EHF) | binding signal (SPI1) | binding signal (SPIB) | binding signal (ELK3) | binding signal (ETV5) | binding signal (SPIC) | binding signal (ELF4) | binding signal (ELK4) | binding signal (ETV2) | binding signal (ETV1) | binding signal (FEV) | binding signal (ELF3) |
| --- | --- | --- | --- | --- | --- | --- | --- | --- | --- | --- | --- | --- | --- | --- | --- | --- | --- |
| CGTATG | 1.1 fold enrichment (6-mer frequency, TF over GST control) | 1.1 fold enrichment (6-mer frequency, TF over GST control) | 1.08 fold enrichment (6-mer frequency, TF over GST control) | 1.03 fold enrichment (6-mer frequency, TF over GST control) | 1.1 fold enrichment (6-mer frequency, TF over GST control) | 1.1 fold enrichment (6-mer frequency, TF over GST control) | 1.07 fold enrichment (6-mer frequency, TF over GST control) | 1.09 fold enrichment (6-mer frequency, TF over GST control) | 1.13 fold enrichment (6-mer frequency, TF over GST control) | 1.09 fold enrichment (6-mer frequency, TF over GST control) | 1.07 fold enrichment (6-mer frequency, TF over GST control) | 1.04 fold enrichment (6-mer frequency, TF over GST control) | 1 fold enrichment (6-mer frequency, TF over GST control) | 1.09 fold enrichment (6-mer frequency, TF over GST control) | 1.04 fold enrichment (6-mer frequency, TF over GST control) |  |  |
| ACAATG | 1.1 fold enrichment (6-mer frequency, TF over GST control) | 1.06 fold enrichment (6-mer frequency, TF over GST control) | 1.17 fold enrichment (6-mer frequency, TF over GST control) | 1.14 fold enrichment (6-mer frequency, TF over GST control) | 1.15 fold enrichment (6-mer frequency, TF over GST control) | 1.09 fold enrichment (6-mer frequency, TF over GST control) | 1.06 fold enrichment (6-mer frequency, TF over GST control) | 1.16 fold enrichment (6-mer frequency, TF over GST control) | 1.08 fold enrichment (6-mer frequency, TF over GST control) | 1.11 fold enrichment (6-mer frequency, TF over GST control) | 1.08 fold enrichment (6-mer frequency, TF over GST control) | 1.13 fold enrichment (6-mer frequency, TF over GST control) | 1.16 fold enrichment (6-mer frequency, TF over GST control) |  | 1.07 fold enrichment (6-mer frequency, TF over GST control) | 1.08 fold enrichment (6-mer frequency, TF over GST control) | 1.17 fold enrichment (6-mer frequency, TF over GST control) |
| CGGTAT | 1.08 fold enrichment (6-mer frequency, TF over GST control) | 1.12 fold enrichment (6-mer frequency, TF over GST control) | 1.01 fold enrichment (6-mer frequency, TF over GST control) | 1.13 fold enrichment (6-mer frequency, TF over GST control) | 1.1 fold enrichment (6-mer frequency, TF over GST control) | 1.08 fold enrichment (6-mer frequency, TF over GST control) |  | 1.07 fold enrichment (6-mer frequency, TF over GST control) | 1.01 fold enrichment (6-mer frequency, TF over GST control) | 1.06 fold enrichment (6-mer frequency, TF over GST control) | 1.08 fold enrichment (6-mer frequency, TF over GST control) | 1.06 fold enrichment (6-mer frequency, TF over GST control) | 1.03 fold enrichment (6-mer frequency, TF over GST control) | 1.31 fold enrichment (6-mer frequency, TF over GST control) | 1.09 fold enrichment (6-mer frequency, TF over GST control) | 1.08 fold enrichment (6-mer frequency, TF over GST control) |  |

— PMC7862700, “An all-to-all approach to the identification of sequence-specific readers for epigenetic DNA modifications on cytosine”
